# Screens (PubChem)
# HPGD inh: blocks human HPGD enzyme activity; P15428; purified HPGD, NADH fluorescence kinetic, PGE2 substrate; Potency, µM, for the others: top-dose activity change, negative = inhibition, usual class: inhibitors; actives 4.3% (n = 150,000); further: potency means the concentration at half of the fitted maximal effect
# Target sequence (P15428 whole entry, looked up): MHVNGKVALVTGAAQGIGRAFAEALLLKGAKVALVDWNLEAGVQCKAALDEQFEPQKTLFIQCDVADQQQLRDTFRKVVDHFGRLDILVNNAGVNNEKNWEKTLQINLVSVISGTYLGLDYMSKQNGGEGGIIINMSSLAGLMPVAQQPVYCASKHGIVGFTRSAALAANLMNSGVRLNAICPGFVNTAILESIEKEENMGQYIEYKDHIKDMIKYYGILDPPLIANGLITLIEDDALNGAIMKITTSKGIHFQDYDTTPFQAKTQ
#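 NADH formation kinetics: reaction with 30 uM PGE2 and 1 mM NAD+ (final), 20 nM enzyme, Tris-HCl pH 8 with Tween 20, after 15 min compound preincubation at room temperature. Fluorescence change, last versus first of five reads.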
# PNC assembly inh: inhibitors of perinucleolar compartment assembly; PC3M PTB-GFP, PNC prevalence imaging, 16 h; hits give low values; activity change (PNC), negative = inhibition, % at 10 µM; actives 3.1% (n = 140,000);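 active means readout at or below -70, meaning at least 70% loss of cells showing the perinucleolar compartment, a nuclear body marking cancer cells; inconclusive means readout between -30 and a set limit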;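 further: plate controls were DMSO wells for no effect and camptothecin positive control wells for full effect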
#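 PC3M cells stably expressing PTB-GFP, 750–1000 cells/well, treated 16 h at 37 °C with compound (23 nl of library stock), in duplicate. After paraformaldehyde fixation and Hoechst stain, imaged at 20x; PNC prevalence scored by image analysis.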
# IMPase cell inh: cell-permeable inhibitors of inositol monophosphatase (IMPase) | P97697 | CHO-M1 cells, IP1 accumulation, HTRF TR-FRET ratio | inhibition (IP1 accumulation), % at 46.1 µM | 120,000 tested, under 10 active | AID 901; active means well fitted curve in the direction sought with a large enough effect in the signal ratio, not every such curve was filed as active; inconclusive means small, poorly fitted or top-dose-only effect, or a change in a side signal; inactive means no such curve, though single readings can be large or run the other way; the % refers to the signal ratio;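 further: cells stimulated with carbachol in lithium chloride buffer; plate controls were DMSO basal wells for no effect and reference inhibitor wells for full effect; higher means more IMPase inhibition seen as more IP1 and lower FRET ratio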
# Target sequence (P97697 whole entry, looked up): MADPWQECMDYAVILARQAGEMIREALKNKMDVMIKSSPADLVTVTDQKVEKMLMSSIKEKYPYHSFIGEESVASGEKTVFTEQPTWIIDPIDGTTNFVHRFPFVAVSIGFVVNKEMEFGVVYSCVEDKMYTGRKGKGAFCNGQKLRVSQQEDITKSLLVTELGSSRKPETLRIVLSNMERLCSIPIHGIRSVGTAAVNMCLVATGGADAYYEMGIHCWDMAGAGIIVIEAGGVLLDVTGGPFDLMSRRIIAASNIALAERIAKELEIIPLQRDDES
#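 CHO-M1 cells (CHO stably expressing M1 receptor), compound up to 46 uM final, stimulated with carbachol (50 uM as added) in buffer with 50mM LiCl, pH 7.4, 30 min at 37C. Cytosolic IP1 read by TR-FRET; AC50 from Hill fits.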
# Luc counter: Kinase-Glo luciferase inhibition (counter-screen) | Q27757 | Kinase-Glo luciferase, ATP luminescence, 8 min | Potency, µM (highest dose often 38.3 µM), for inactives: at the highest dose activity change, negative = inhibition, actives largely listed as inhibitors | actives 0.28% (n = 200,000); active means well fitted inhibition curve with a large enough effect; inconclusive means small, poorly fitted or top-dose-only effect; further: potency means the concentration at half of the fitted maximal effect; nearly all actives have a fitted effect of over 60% in size
#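 Compounds were added to a substrate mix at pH 7.2 (50 mM imidazole, 10 uM ATP, within the enzyme's linear range), followed by Kinase-Glo detection reagent; luminescence was measured after 8 minutes at ambient temperature.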
# LMNA splice mod: LMNA splicing modulation; HeLa LMNA splicing GFP/RFP minigene ratio, 48 h; Potency, µM (titrated, usually from 46.1 µM), for inactives: at the top dose ratio change, negative = inhibition, actives largely listed as inhibitors; actives 0.01% (n = 200,000); AID 1487; active means well fitted inhibition curve with a large enough effect in the signal ratio, with a control signal flat, not every such curve was filed as active; inconclusive means small, poorly fitted or top-dose-only effect, or effect the other way, or a change in a side signal; the % refers to the signal ratio; further: potency means the concentration at half of the fitted maximal effect
#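 S3 HeLa stable clones carrying a lamin A-EGFP splicing minigene plus DsRed2 were seeded at 600 cells/well in Opti-MEM with 2% FBS, pin-dosed and incubated 48 h at 37°C. Acumen cytometry (488 nm) gave the GFP/RFP total-intensity ratio.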
# ALDH1A1 block: ALDH1A1 (human) enzyme inhibition | Purified ALDH1A1, NADH fluorescence, propionaldehyde substrate | Potency, µM (titrated, usually from 75.3 µM), for the others: at the highest dose activity, negative = inhibition, most hits filed as inhibitors | actives 7.3% (n = 220,000) | AID 1030;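 further: potency means the concentration at half of the fitted maximal effect; plate controls were no enzyme wells and a reference inhibitor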
# An asterisk follows results filed as active; u = inconclusive; x = not tested or not shown; [ ] = remark or other dose. An excerpt weighted towards active compounds, which were near 10% of everything screened. Unless noted, the call rests on the fitted dose curve; in most records, active means well fitted inhibition curve with a large enough effect (not every such curve was filed as active); inconclusive means small, poorly fitted or top-dose-only effect, or another doubt; inactive means no such curve, though single readings can be large or run the other way. Unless noted, on the % scale 0 is the no-effect control and ±100 the full control effect.
SMILES,HPGD inh,PNC assembly inh,IMPase cell inh,Luc counter,LMNA splice mod,ALDH1A1 block
CCOc1ccccc1NC(=O)N1CCC(C(=O)c2ccc(F)cc2)CC1,-10%,23,5,-1%,-12%,5µM*
COc1cc(/C=C2\SC(c3ccc(C)cc3)=NC2=O)cc(OC)c1OC,u,12,4,2%,-16%,u
COc1ccc(NC(=O)c2c(NCc3cccc(OC)c3)sc3c2CCC3)cc1,x,x,x,x,5%[46 µM],x
O=C1/C(=C\c2ccc(-c3ccccc3Cl)o2)SC(=S)N1CC1CCCO1 (centres undefined),-19%,-16,-3,0%,-7%,1.4µM*
CCOc1ccc(CC(=O)C2=C(N3CCOCC3)CC(C)(C)CC2=O)cc1OCC,x,x,x,3%,13%[46 µM],40µM*
Cc1csc(Nc2cccc3ccccc23)n1,x,x,x,-1%,-6%[9.22 µM],u
CCOc1ccc(N2C(=O)CSC23CCCCC3)cc1,x,28,12,x,4%,u
Cc1nn(-c2ccccc2)c2c1C1(C(=O)N3c4c(cccc41)C(C)CC3(C)C)C(C#N)=C(N)O2 (centres undefined),-27%,24,12,-6%,-8%,0.25µM*
Cc1c(Br)c([N+](=O)[O-])nn1CCCC(=O)Nc1sc2c(c1C#N)CCC2,13µM*,u,x,0%,u,10µM*
O=C(Nc1ccc(N2CCCC2)c(Cl)c1)c1ccc(Br)o1,-30%,51,5,-7%,-6%,19µM*
O=C(CSc1oc(-c2ccc(F)cc2)nc1S(=O)(=O)c1ccccc1)NCC1CCCO1 (centres undefined),-25%,-119*,2,1%,-2%,-7%
CCCCN1C=CC(=C2C(=O)c3ccccc3C2=O)C=C1,x,x,x,1.1µM*,x,2.8µM*
COC(=O)N[C@@H](/C=C/c1ccccc1)/C(C(=O)OC)=C(\C)NCc1ccccc1,-12%,x,x,-1%,x,0%
CC1=C(C(=O)Nc2ccc(C)cc2C)C(c2cccs2)NC(=S)N1 (centres undefined),-7%,-18,2[1.84 µM],2%,-16%,u
CC(C(=O)Nc1ccccc1-c1ccccc1)N1CCCCC1 (centres undefined),-17%,9,10,5%,12%,20µM*
C=CCNc1nc(Cl)ncc1F,-3%,-119*,-4,8%,-1%,17%
CN1CCN(c2ncc3nc(-c4cn(C)c5ccccc45)c(=O)n(CCC#N)c3n2)CC1,x,x,x,x,19%,u
CCNC(=O)[C@@H]1O[C@@H](n2cnc3c(N)nc(NCCc4ccc(CCC(=O)O)cc4)nc32)[C@H](O)[C@@H]1O,x,x,-3,x,x,x
CCCc1cc(=O)[nH]c(SCc2nc3ccc([N+](=O)[O-])cc3[nH]2)n1,18µM*,49,x,-3%,u,-15%
CC(C)c1nc2sc3c(N4CCCCC4)ncnc3c2c2c1CCCC2,x,x,8,x,x,x
COC(=O)c1ccccc1NC(=O)C1=C(C)C(=O)OC12CCCCCC2,x,x,x,x,20%[46 µM],x
CC(C)(C)NC(=O)NC(=O)CN1CCN(c2ncc(C(F)(F)F)cc2Cl)CC1,-21%,4,-6,-3%,u,28µM*
CCCCOC(=O)CSC1=C(C#N)C(c2cccnc2)C(C(=O)OCC)=C(c2ccccc2)N1 (centres undefined),x,x,x,-4%,-21%[46 µM],11%
COCCN(C(=O)CSc1nncn1-c1ccccc1)c1c(N)n(Cc2ccccc2)c(=O)[nH]c1=O,-10%,u,x,1%,8%,14%
O=c1c2cc([N+](=O)[O-])ccc2nc(CN2CCN(c3ccccn3)CC2)n1-c1ccccc1F,x,x,x,0%,x,14µM*
SMILES,HPGD inh,PNC assembly inh,IMPase cell inh,Luc counter,LMNA splice mod,ALDH1A1 block
O=C(COc1ccc2ccccc2c1)NC1CC(=O)N(c2cccc(F)c2)C1 (centres undefined),x,x,x,x,23%[46 µM],x
CCOc1ccc(NC(=O)C2CCC(N3C(=O)C4CC=CCC4C3=O)CC2)cc1 (centres undefined),-19%,45,0,-1%,u,4µM*
CCC(=O)N[C@@H]1Cc2ccccc2[C@@H](c2ccccc2)C1,-2%,x,6,-3%,x,-8%
COc1ccc(C(C)=O)cc1COc1ccc([N+](=O)[O-])c(C)c1,x,x,x,1%,x,u
Cn1cc(CN2CCc3c([nH]c4ccccc34)C2C2CCCCC2)cn1 (centres undefined),x,x,x,-3%,-1%[46 µM],13µM*
CN1C(=O)c2cccc3c(S(=O)(=O)NCc4ccco4)ccc1c23,-16%,-3,1,0%,u,14µM*
Cc1cc(C)cc(NC(=O)C(=O)NCC(c2cccnc2)N2CCOCC2)c1 (centres undefined),x,x,x,x,-17%[46 µM],x
CCCN1C/C(=C/c2ccc3c(c2)OCO3)C(=O)/C(=C/c2ccc3c(c2)OCO3)C1,-10%,-20,-9,3%,u,u
COc1ccc(C(=O)ON=C2CCN(c3ccc([N+](=O)[O-])cc3)CC2)cc1,-13%,9,-1,-3%,16%,4µM*
CS(=O)(=O)c1ccc2nc(NC(=O)CN3C(=O)C4CC=CCC4C3=O)sc2c1 (centres undefined),x,x,x,1%,-1%[46 µM],13µM*
O=C(O/N=C(\c1ccccc1)c1ccccn1)c1ccc(Cl)c(Cl)c1,-24%,-107*,-4,7%,-4%,u
O=C(O)Cc1ccc(C(=O)c2ccccc2F)s1,16µM*,47,-6,0%,6%,5µM*
CC(=O)Oc1ccc(-n2c(=O)c3ccccc3c3ccccc3c2=O)cc1,x,x,x,0%,1%[46 µM],-5%
CCOc1ccc(NC(=S)N/N=C(\C)Cc2ccc(OC)cc2)cc1,u,64,x,-4%,-19%,-3%
Cc1ccc(C(C#N)N2CCOCC2)cc1 (centres undefined),-6%,-12,-2,-5%,-2%,-11%
O=c1cc(CO)oc(C(Nc2ccccn2)c2ccc(F)cc2)c1O (centres undefined),-22%,u,0,0%,-18%,8.9µM*
CC1(C)OCC(CSC2=C(SCC3COC(C)(C)O3)C(=O)c3ncccc3C2=O)O1 (centres undefined),3.5µM*,x,x,-8%,x,2.5µM*
CCN(C(=O)c1cnc(N2CCN(c3ncccn3)CC2)c2ccccc12)c1cccc(Cl)c1,u,35,-3,-5%,u,u
COc1ccc2sc(N3C(=O)C4CC=C(C)CC4C3=O)nc2c1 (centres undefined),-13%,u,0[1.84 µM],2%,-9%,13µM*
CCCCNC(=O)/C(C#N)=C/c1cccnc1,u,-106*,x,0%,-11%,-4%
